Compound activity from PubChem BioAssay.
Many of the other results were omitted from the sample, so hits are more common in it than they were.
Shiga toxin inh: A qHTS for Small Molecule Inhibitors of Shiga Toxin. Vero cells, Shiga toxin protein synthesis inhibition reporter. 290,000 tested, 9.2% active. inhibition, % at 38.7 µM; in the data active = inhibition mostly above about 28%, no sharp cut-off; inactive = mostly below about 43%; also: 0% is about no effect
FBPA Giardia inh: qHTS Assay for Inhibitors of Fructose-1,6-bisphosphate Aldolase from Giardia Lamblia | A8B2U2 | purified Giardia FBPA | 290,000 tested, 0.71% active | Potency, µM (titrated, usually from 59.6 µM), for inactives: at the highest dose activity, negative = inhibition, usual class: inhibitors; also: potency is read from the fitted curve at half-maximal effect; % is scaled to controls: 0 for no effect and ±100 for the full control effect; nearly all actives have a fitted effect of over 55% in size
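40 nM FBPA preincubated 10 min at RT with compound (up to 57.5 uM final), then substrate plus GAPDH/TPI/NAD/arsenate coupling and diaphorase/resazurin added. Fluorescence read after 20 min at RT, 525/598 nm.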
LmPK inh: qHTS Assay for Inhibitors of Leishmania Mexicana Pyruvate Kinase (LmPK); Q27686; Potency, µM (titrated, usually from 57.5 µM), without a hit: at the highest dose activity change, negative = inhibition, hits mostly inhibitors; purified LmPK, Kinase-Glo ATP luminescence, 1 h; AID 1721, 2009; 290,000 tested, 0.37% active; also: potency is read from the fitted curve at half-maximal effect; % is scaled to controls: 0 for no effect and ±100 for the full control effect
Target sequence (Q27686 whole entry, looked up): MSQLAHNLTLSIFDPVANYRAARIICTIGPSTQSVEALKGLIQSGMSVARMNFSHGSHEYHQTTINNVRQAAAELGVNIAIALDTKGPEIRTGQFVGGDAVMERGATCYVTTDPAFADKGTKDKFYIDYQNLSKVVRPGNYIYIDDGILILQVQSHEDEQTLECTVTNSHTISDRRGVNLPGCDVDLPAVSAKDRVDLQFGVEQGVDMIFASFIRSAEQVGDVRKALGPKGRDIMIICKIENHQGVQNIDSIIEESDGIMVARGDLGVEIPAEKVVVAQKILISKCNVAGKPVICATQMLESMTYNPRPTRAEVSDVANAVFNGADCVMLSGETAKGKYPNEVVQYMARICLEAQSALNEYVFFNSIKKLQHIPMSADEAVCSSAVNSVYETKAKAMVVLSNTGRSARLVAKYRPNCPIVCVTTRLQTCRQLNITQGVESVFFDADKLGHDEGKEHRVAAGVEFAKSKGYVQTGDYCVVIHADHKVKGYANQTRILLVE
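ATP generated from ADP (0.1 mM) and PEP (0.5 mM) by 0.1 nM LmPK over 1 h at room temperature (pH 7.2 imidazole buffer) was detected by coupled luciferase luminescence. Values were normalized to uninhibited and no-enzyme wells.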
TbPYK inhibitor: qHTS of Trypanosoma Brucei Inhibitors; Potency, µM (titrated, usually from 76.8 µM), for inactives: at the top dose activity, negative = inhibition, most hits filed as inhibitors; TbPYK enzyme, Kinase-Glo Plus ATP luminescence, 45 min; AID 624173, 2012; pyruvate kinase (Trypanosoma brucei), Q57TT1; 410,000 tested, 0.12% active; also: potency is read from the fitted curve at half-maximal effect; % is scaled to controls: 0 for no effect and ±100 for the full control effect; nearly all actives have a fitted effect of over 50% in size
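Quantitative HTS: titrated library compounds versus trypanosomal pyruvate kinase in TEA buffer (pH 7.2) containing KCl, MgCl2, BSA and Tween-20. Reactions were initiated with ADP, 130 uM final. Kinase-Glo Plus luminescence was read after 45 min at RT.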
Cycloheximide cs: Cycloheximide Counterscreen for Small Molecule Inhibitors of Shiga Toxin | cell reporter, cycloheximide protein synthesis inhibition counterscreen | max response, % | 300,000 tested, 12% active | AID 2314, 2010; in the data active = max response mostly above about 13%, no sharp cut-off; inactive = mostly below about 14%; also: read at 38.3 µM for the half of the compounds with a filed dose; 0% is about no effect
RE007 growth inh: qHTS Assay for Inhibitors of the HIV-1 protein Vpr; S. pombe RE007 Vpr strain, BacTiter-Glo ATP luminescence, 24 h; AID 651644, 2012; 360,000 tested, 0.21% active; Potency, µM (series often up to 92.2 µM), for inactives: at the top dose activity change, negative = less growth, hits mostly inhibitors; active = well fitted falling curve with a large enough effect; inconclusive = small, poorly fitted or top-dose-only effect; inactive = no such curve, though single readings can be large or run the other way; also: potency is read from the fitted curve at half-maximal effect; % is scaled to controls: 0 for no effect and ±100 for the full control effect; nearly all actives have a fitted effect of over 50% in size
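Fission yeast RE007 carrying one integrated HIV-1 vpr copy, seeded at OD 0.01 in PMG+AL medium with 23 nL pinned compound. Grown 24 h at 30 degrees; viability read by BacTiter-Glo luminescence after 5 min.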
Starred values were filed as active, the others as inactive; u = inconclusive; x = no result given; + = active, no number; [ ] = dose if it differs, or a comment. Unless noted, calls follow the shape of the dose curve; as a rule, active = well fitted curve in the direction sought with a large enough effect; inconclusive = small, poorly fitted or top-dose-only effect, or another doubt; inactive = no such curve, though single readings can be large; an effect the other way counts as inactive or inconclusive.

SMILES	Shiga toxin inh	FBPA Giardia inh	LmPK inh	TbPYK inhibitor	Cycloheximide cs	RE007 growth inh
O=C(O)CCc1nc(-c2cccs2)no1	-17	6%	-2%	-5%	-2	-20%
CC(=O)N/N=C(\C)CCc1ccccc1	10	0%	-2%	0%	-1	3%
COc1ccc(Cl)cc1NC(=O)NNC(=O)c1ccccn1	-1	x	0%	6%	24*	19%
Cc1cc(=O)oc(C)c1C(=O)NCc1c(F)cc(F)cc1F	45	-23%	-7%	11%	28*	-1%
CC(=O)Nc1nc2ccccc2[nH]1	5	2%	-1%	6%	-3	-12%
O=C1NCCN(Cc2ccoc2)C1CC(=O)N(Cc1ccccc1)CC1CCC1 (centres undefined)	34	-4%	6%	-7%	13*	2%
N#C/C(=C\c1ccc[nH]1)C(=O)N1CCCCC1	13	-4%	1%	-2%	9	-6%
CCOC(=O)N1CCN(C(=O)CSCC(=O)Nc2nc(-c3ccc(-c4ccccc4)cc3)cs2)CC1	+	-2%	-4%	-9%	32*	-9%
Cc1ncc(CO)c(CO)c1O	x	-8%[21.7 µM]	x	1%	x	9%
COc1ccc2nc(NC(=O)Cc3cccs3)sc2c1	152*	-6%	0%	-16%	51*	-15%
CCn1c(SCC(=O)Nc2c(C)cccc2C)nnc1-c1nonc1NC(C)=O	x	x	x	-2%	x	x
O=C(N/N=C/c1ccc(OCC(=O)N2CCCCC2)cc1)c1ccccc1	40	1%	2%	2%	30*	14%
COc1ccccc1OCC(=O)Nc1nc2c(s1)CCCC2	78*	x	-2%	7%	49*	u
CC(C)N1CCN(C(=O)c2ccc(NC(=O)c3ccc(Br)o3)cc2)CC1	x	x	x	-4%	x	4%
CCc1ccc(-n2c(C)cc(/C=N/NC(=O)c3ccncc3)c2C)cc1	10	-24%	-2%	3%	7	-6%
COc1cccc(C(=O)Nc2cccc(-c3nc4ncccn4c3C)c2)c1	x	x	x	7%	x	x
COc1ccc(C(=O)Nc2nnc(SCC(=O)NCc3ccco3)s2)cc1OC	12	x	-6%	1%	10	-3%
CCCCCCCCCCCCCCCCCC(=O)NCCc1ccc(O)c(O)c1	x	3%	x	x	x	x
CCCCn1c(O)c(C(C)=NCCc2c[nH]c3ccccc23)c(=O)[nH]c1=O	-3	1%	3%	-20%	2	-8%
CCc1ccc(N/C(SCc2ccccc2C)=C(/C#N)C(=O)NCc2ccco2)cc1	24	-9%	2%	6%	15*	-6%
CCOc1ccc(OCC(=O)NCCS(=O)(=O)N2CCN(c3ccccc3F)CC2)cc1	x	x	x	-2%	x	x
CCc1ccccc1NC(=O)Nc1cccc(F)c1	23	-8%	-13%	6%	15	14%
CCS(=O)(=O)N1Cc2ccccc2CC1C(=O)Nc1ccc(F)cc1 (centres undefined)	36*	3%	5%	-1%	24*	8%
O=C(CSc1n[nH]c(=O)n1Cc1ccco1)c1ccc2c(c1)OCCO2	88*	-4%	-2%	4%	40*	8%
COc1cc(NC(=O)c2ccco2)ccc1NC(=O)c1ccccc1Cl	41	1%	4%	34%	13*	41%
SMILES	Shiga toxin inh	FBPA Giardia inh	LmPK inh	TbPYK inhibitor	Cycloheximide cs	RE007 growth inh
Cc1ccc(Nc2ccc(C(=O)O)cc2N)cc1	52	12%	-18%	-2%	22*	7%
Cn1c(=NC(=O)c2ccco2)sc2ccccc21	53*	-11%	u	-4%	32*	-12%
COc1ccc(CNc2ccc(C)c(C)c2)cc1	57*	1%	-3%	4%	41*	2%
COc1ccc(/C=N/NC(=O)c2cccc(NC(=O)c3ccc(Cl)cc3)c2)c(OC)c1	31*	10%	3%	-11%	12	-1%
CCOc1ccc(CNC(=O)c2ccc(Sc3ccc(C)cc3)c(N)c2)cc1OC	x	x	x	4%	x	x
O=C(Cn1cc(Cl)c([N+](=O)[O-])n1)NCCC1=CCCCC1	17	0%	-8%	2%	15*	11%
N#Cc1nc(-c2ccco2)oc1NCCc1ccccc1	27*	4%	2%	-1%	28*	-5%
COc1cc(/C=N/NC(=O)c2cccnc2)ccc1OC(=O)c1ccco1	13	1%	-5%	-31%	-1	-9%
Fc1ccc(-c2cnc[nH]2)cc1	35	-7%	8%	4%	23*	2%
CCc1ccc(C(=O)NNc2ccc(F)cc2)cc1	41*	5%	7%	2%	14	132%
Cc1ccc(-c2nn(-c3ccccc3)cc2/C=N/NC(=O)c2ccncc2)o1	58*	-8%	2%	-4%	65*	189%
O=C(CCn1c(=O)sc2ccccc21)NCc1ccc2c(c1)OCO2	6	1%	2%	1%	12*	-4%
COc1ccccc1-c1cnn2c(NC3CCCC3)cc(C)nc12	125*	4%	-1%	-12%	38*	-14%
CCS(=O)(=O)N1Cc2ccccc2CC1C(=O)Nc1ccccc1OC (centres undefined)	12	-4%	0%	4%	9	3%
CCc1ccc2[nH]c(=O)c(CN(Cc3ccccc3)Cc3nnnn3Cc3ccco3)cc2c1	72*	-10%	2%	-7%	24*	1%
CC(=O)c1cnc2c(-c3ccc(Cl)cc3)c(C)nn2c1C	13	3%	0%	4%	3	-10%
COc1ccc(NC(=O)c2cc(C)no2)cc1	72*	1%	-2%	-6%	36*	11%
Cc1ccc(C(O)c2ncc(-c3ccccc3F)[nH]2)c(C)c1 (centres undefined)	x	x	x	5%	x	-20%
COc1ccc(C)cc1-n1nnc(C(=O)Nc2cccc(SC)c2)c1C	x	x	x	-10%	x	x
Cc1ccc(S(=O)(=O)SCCCSS(=O)(=O)c2ccc(C)cc2)cc1	x	x	x	4µM*	x	u
Fc1ccc(-n2ncc3c(SCc4cccnc4)ncnc32)cc1	23	3%	-2%	-8%	20*	5%
COC(=O)C1=C(CS(=O)(=O)c2ccc(C)cc2C)NC(=O)NC1c1ccc(C)cc1 (centres undefined)	x	x	x	1%	x	x
CCN1CCN(C(=S)NC(=O)/C=C/c2cccs2)CC1	3	-13%	1%	-2%	17	-25%
Cc1ccc(C)c(Cn2c3ccccc3c3cnn(CC(=O)NCC(C)c4ccccc4)c(=O)c32)c1 (centres undefined)	x	x	x	-3%	x	x
N#C/C(=C\c1ccncc1)c1ccccn1	6	3%	-4%	-5%	2	u
COC(=O)c1ccccc1NC(=O)c1ccc(-c2ccccc2F)o1	4	3%	-4%	1%	-1	5%
Cc1cccc(C(=O)Nc2cccc(C(=O)OCc3cc(=O)n4nc(C5CC5)sc4n3)c2)c1	x	x	x	4%	x	x
O=[N+]([O-])c1ccc2cn(-c3ccccc3)nc2c1	52*	-5%	-10%	-7%	54*	u
Cc1ccc(C)c(NC(=O)CN2CCSc3ccc(S(=O)(=O)N4CCCC4)cc32)c1	x	x	x	-13%	x	x
